110 sequences from the supplement of paper PMC3334620 can be followed below.

In all, about 33,000 sequences were measured (“E-score (-0.5 to 0.5)”: median about -0.056, highest 2% from about 0.38 on). The full list was thinned out, with the highest values kept by preference.

UniProt P50104, sequence (P50104 whole entry, the tested form may be a part): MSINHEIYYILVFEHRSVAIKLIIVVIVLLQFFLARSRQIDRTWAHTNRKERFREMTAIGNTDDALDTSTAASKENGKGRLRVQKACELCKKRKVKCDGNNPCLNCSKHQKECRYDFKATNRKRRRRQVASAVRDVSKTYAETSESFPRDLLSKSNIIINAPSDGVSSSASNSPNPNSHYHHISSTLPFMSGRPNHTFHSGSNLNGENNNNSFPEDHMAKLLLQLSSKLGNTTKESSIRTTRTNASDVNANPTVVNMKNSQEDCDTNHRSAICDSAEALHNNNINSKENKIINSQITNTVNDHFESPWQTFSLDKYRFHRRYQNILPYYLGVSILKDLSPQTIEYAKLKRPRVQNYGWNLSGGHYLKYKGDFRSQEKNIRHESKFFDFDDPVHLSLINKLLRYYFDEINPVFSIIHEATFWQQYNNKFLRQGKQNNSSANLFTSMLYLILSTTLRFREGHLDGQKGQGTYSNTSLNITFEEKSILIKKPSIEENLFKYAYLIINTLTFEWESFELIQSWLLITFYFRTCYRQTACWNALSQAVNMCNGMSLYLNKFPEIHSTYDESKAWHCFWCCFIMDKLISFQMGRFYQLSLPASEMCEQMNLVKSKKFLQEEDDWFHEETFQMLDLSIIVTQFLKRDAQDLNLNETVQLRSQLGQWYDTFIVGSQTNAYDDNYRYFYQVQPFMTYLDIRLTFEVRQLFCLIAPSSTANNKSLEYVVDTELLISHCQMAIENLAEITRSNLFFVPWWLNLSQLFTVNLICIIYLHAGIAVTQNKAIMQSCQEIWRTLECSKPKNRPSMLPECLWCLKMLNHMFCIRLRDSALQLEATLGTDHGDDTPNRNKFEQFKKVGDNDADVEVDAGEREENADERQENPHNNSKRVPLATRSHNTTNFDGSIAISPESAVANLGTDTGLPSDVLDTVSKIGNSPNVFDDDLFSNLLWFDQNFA

The target in this test is Stb4 (UniProt P50104). As to the kind of experiment: PBM E-score (8-mer binding enrichment) (E-score (-0.5 to 0.5)); higher = stronger / more preferred TF binding. The following applies: protein concentration: 200 nM; construct: GST-DNA-binding domain. As to the method:
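Universal 'all 10-mer' protein binding microarrays (Agilent AMADID 015681) probed with GST-tagged S. cerevisiae TFs (full-length or DBD) made by in vitro transcription/translation (PURExpress), about 100-200 nM. Bound TF was detected with fluorescent anti-GST. Each ungapped 8-mer (which stands for itself and its reverse complement) is scored by the PBM enrichment score (E-score), a modified Wilcoxon-Mann-Whitney statistic from -0.5 to +0.5, computed with the Universal PBM Analysis Suite. Scale: above 0.35 generally sequence-specific binding.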
In the case of ATTCGGCA, the “PBM E-score” value came to 0.438.
Then GCTGACGA, with -0.346.
The value for GGAGCCCA was -0.203; that for ATCCGGTA was 0.322.
Turning to AGTTCGTG, the “PBM E-score” value was determined as -0.157.
The value for CCGAGGCG was 0.398; that for ATTCCCGA was 0.451.
The value for GCCAATAA was 0.0672.
The value for AGTTTAAT was -0.111; that for AGTCCCCA was -0.364.
Regarding GCGCCGAC, the “PBM E-score” value was 0.195.
Take ATTCCGAG: the “PBM E-score” value worked out at 0.472.
Take CGAACCGC: the “PBM E-score” value was determined as 0.0494.
Then ATGCCGAG, with 0.423; and GGACGGAA, with 0.328; and CCCATAGC, with -0.0731.
Then TCGGCACA, with 0.441; and GCTCAACC, with -0.206; and CGGATACA, with 0.433.
Then GTCTAGAC, with -0.342.
For AAGGATAC, the “PBM E-score” value was -0.152.
The value for CCAACTTA was -0.00182; that for GTCGGCAC was 0.361; that for AGCCGAAA was 0.425.
Then ACGCTCGC, with -0.227; and CTTCGGTA, with 0.383; and AAGCCGAT, with 0.299.
Consider CCCTCGTC, for which the “PBM E-score” value was 0.0826.
Then AGGATCCT, with -0.218; and ACTTGCGC, with -0.0787.
With CTATTGCA, the “PBM E-score” value turned out to be -0.0693.
Then CCCGTCGC, with -0.00272.
Then CCCCGCTC, with -0.0289.
The value for CAGCTCCA was -0.265; that for ATCCTAGG was -0.0251; that for AAGTGCAG was -0.212.
For CGGAACTA, the “PBM E-score” value is 0.449.
On to GCACCCCA, for which the “PBM E-score” value was -0.0865.
The value for TATAGCCA was -0.113; that for CAGGCGGC was 0.067.
The value for ACATCAAA was -0.0159; that for ACCGAAAC was 0.372; that for TCCAGTAA was -0.176.
With CCTCGAAC, the “PBM E-score” value was -0.249.
The value for ATTGACGA was -0.138.
For CACACTGG, the “PBM E-score” value came to -0.18.
Then ATCCGGCC, with 0.394; and AGCAGCTG, with -0.307.
Turning to TATGCCCA, the “PBM E-score” value stood at -0.104.
The value for CACCGTCA was -0.13.
Then TTACGGAA, with 0.365; and CGACCCGC, with 0.173; and ACCCGGAT, with 0.374.
CCGGCAGA: the “PBM E-score” value amounted to 0.286.
Then CTTCCAAA, with -0.174; and CGATTTGA, with -0.0548; and ACGAGGCG, with -0.0457.
Then ACGAACGG, with 0.0948; and GATTCCGC, with 0.222; and TATCGGGA, with 0.361.
Then TTCCCGAA, with 0.46; and CCGAACGG, with 0.413; and CTATCGAG, with -0.194.
Take GCCCGGAC: the “PBM E-score” value was 0.229.
Regarding AACTAAGT, the “PBM E-score” value turned out to be -0.0531.
Then ACATCCGC, with 0.382; and CCCTTCGC, with -0.135.
For GATCGGAA, the “PBM E-score” value stood at 0.425.
The value for CACTCGTA was -0.292; that for AGATCCGG was 0.366; that for GCAAAAAC was -0.0252.
The value for GCGAATCC was -0.0095.
The value for CCGATCCA was 0.238; that for CTCGGCAG was 0.444.
As for CACATCCG, the “PBM E-score” value stood at 0.425.
Take CAGAGCCG: the “PBM E-score” value was 0.237.
Then ATCGGATC, with 0.43; and ACGGACGC, with -0.0449; and CCGAACAG, with 0.4.
Take TAAGAGAA: the “PBM E-score” value worked out at -0.344.
Then CTCATCTA, with -0.116.
Take ACTCCCGG: the “PBM E-score” value is 0.372.
Then CTTTCGAA, with -0.204; and AAAAGGAG, with -0.0435; and CACGAGGC, with -0.131.
The value for ATAGTCGC was -0.076; that for CAGGTGGA was -0.236.
Then TCCAGTCA, with -0.0411; and CTGGAGCA, with -0.262.
AACTCGTG: the “PBM E-score” value was 0.0628.
Take ACACGAGA: the “PBM E-score” value was -0.19.
The value for ACGAATCG was 0.0102; that for AAGGGGTC was -0.176.
In the case of AGTTAGGA, the “PBM E-score” value is -0.167.
As to CTCCCAAG, the “PBM E-score” value was -0.114.
Then CTCTTAAC, with -0.0542; and ACGCTCGG, with 0.42.
The value for GCGGAAAA was 0.332.
The value for AAATTCCG was 0.387; that for CTCTGAAC was -0.174; that for AATCAATC was 0.055.
Consider CCTCCGAC, for which the “PBM E-score” value was 0.209.
The value for AACTCGGT was 0.286.
The value for ATTTAAAT was -0.101; that for AATCCGAC was 0.346; that for AAATTCCA was -0.0536.
Regarding AGTTCGTA, the “PBM E-score” value is 0.0255.
The value for CGGAACAC was 0.367.
In the case of GCTAAGCA, the “PBM E-score” value was -0.217.
Then CTGAGGGA, with -0.284.
